Measurements from PubChem BioAssay AID652017 (The Scripps Research Institute Molecular Screening Center, 2013).
Several values for one entry are separate records, joined by “and”; a condition that tells them apart may be missing. Identical values can stand only once. The whole screen tested about 370,000 compounds, of which about 3,800 (1%) were called active. No stated cut-off is given here; in the data, active means activation above about 7.8%; inactive means the rest. For the sample, actives were picked, then their nearest neighbours and some compounds at random.

Assay: SMARCA2 (BRM) function activators, primary screen, cell-based, luminescence, high throughput (AID 652017);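 further: 0% = vehicle wells and 100% = reference activator wells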
Conditions: MG213 cells, MMTV-luciferase reporter, dexamethasone, overnight; at 9.1 µM; active compounds read high

activation, active:
O=C(O)c1cccc(N=NN2CCCCCC2)c1 17.7%, Cc1ccc(-n2c(SCC(=O)N3CCC(C(=O)O)CC3)nc3ccccc3c2=O)cc1C 9%, CN(C)S(=O)(=O)c1ccc2oc(SCC(=O)Nc3ccccc3F)nc2c1 12%, CCc1cc2c(=O)c(-c3ccon3)c(N)oc2cc1OC 8.66%, Cn1sc(=O)c2cc(S(=O)(=O)NC3CC3)ccc21 8.34%, CCOc1cccc2c1OC1(CCCCC1)N1N=C(c3cccnc3)CC21 (centres undefined) 8%, COc1cccc(-c2nc3cc(C)ccc3o2)c1 7.97%, COc1ccc(C)cc1S(=O)(=O)N(CC(=O)Nc1cccc([N+](=O)[O-])c1)c1ccc(C)cc1 9.29%, FC(F)(F)c1cccc(-c2nc3ccccc3n2C(c2ccccc2)c2nc3ccccc3[nH]2)c1 (centres undefined) 9.93%, CCOC(=O)C(C)n1cnc2c(nnn2-c2cccc(OC)c2)c1=O (centres undefined) 9.14%, COc1cc(/C=N/NC(=O)c2ccccc2)ccc1OS(=O)(=O)c1ccccc1 11.6%, O=C(c1cc(-c2ccc(O)cc2)on1)N1CCOCC1 10.1%, O=C(Nc1ccc2c(c1)CCC2)c1ccc(Br)s1 9.61%, COc1ccc(C(=O)N/N=c2\oc3ccccc3cc2C(N)=O)cc1 9.22%, O=C(Nc1ccc(F)cc1)c1cc2c(s1)CCCC2 10.2%, COCC(C)n1c(SCc2ccc(C(=O)OC)o2)nc2ccccc2c1=O (centres undefined) 9.35%, CC(C)c1ccc(NC(=S)NC2CC3C=CC2C3)cc1 (centres undefined) 8.66%, COc1ccc(CC2c3cc(OC)c(OC)cc3CC[N+]2(C)CCC(=O)OCCCCCOC(=O)CC[N+]2(C)CCc3cc(OC)c(OC)cc3C2Cc2ccc(OC)c(OC)c2)cc1OC (centres undefined) 11.4%

activation, inactive:
Cc1ccc(NC(=S)N2CCN(c3ncccn3)CC2)cc1C 2.65%, CC(C)CCC(C)NC(=O)c1ccc2nccnc2c1 (centres undefined) 0.02%, Cc1nc2ccccc2n1CC(=O)N/N=C/c1cccs1 0.43%, CSc1nnc(SCc2nc3sc(C(=O)O)c(C)c3c(=O)[nH]2)s1 -1.68%, CCC1CO/C(=C(\C(=C(Cl)Cl)N2CCOCC2)[N+](=O)[O-])N1 (centres undefined) -2.15%, CC(=O)Nc1cccc(-c2cc(NC(C)=O)c3ncc(-c4ccccc4)n3c2)c1 -12.2%, Cc1c(CCO)c(=O)n(-c2ccccc2)n1S(=O)(=O)c1ccc(F)cc1 -2.63%, COc1ccc(-c2ccc3nnc(SCC(=O)Nc4ccc(NC(C)=O)cc4)n3n2)cc1 -0.74%, COc1cccc(NS(=O)(=O)c2ccc(-c3coc(C)n3)cc2)c1 -3.45%, COc1ccccc1-c1sc2ccccc2c1-c1ccc(Br)nc1 -0.09%, COc1ccc(S(=O)(=O)N(CC(=O)N/N=C/c2ccc(C(=O)O)cc2)Cc2ccccc2)cc1OC 0.18%, N/C(=N\OC(=O)CCc1ccccc1)c1ccc(Cl)cc1 5.53%, COc1ccc(C(=O)NCC[N+](C)(C)C)cc1 -4.72%, O=C(CSc1nc2ccccc2s1)N=Nc1c(O)[nH]c2ccccc12 -2.44%, CC(C)CNS(=O)(=O)CC1NCCc2ccccc21 (centres undefined) -3.17%, CSc1ccc(C=Nn2c(-c3ccc(F)cc3)n[nH]c2=S)cc1 -5.15%, O=C(COc1cc(Cl)c(Cl)cc1Cl)NC(=O)NC1CCCC1 -2.73%, CC(=O)Nc1nc2ncccn2c1-c1ccc(C(F)(F)F)cc1 -1.69%, CCOC(=O)c1sc2nc(C)nc(SCC(N)=O)c2c1C -1.05%, CCOC(=O)C1(Cc2ccccc2)CCN(Cc2cn(C(C)=O)c3ccccc23)CC1 -3.37%, CC(C)CNC(=O)OCc1cn(Cc2ccc(F)cc2)nn1 -0.88%, CC(=O)N1CCCN(C2=Nc3ccccc3Sc3ccccc32)CC1 -0.9%, O=C(c1cc(COc2ccc(F)cc2F)on1)N1CCOCC1 2.32%, Cc1ccc(S(=O)(=O)NCc2nc3ccccc3c(=O)n2N)cc1 -5.01%, C[C@@H]1ON(C)[C@H]2C[C@H]3c4[nH]c5cccc(-c6ccc7c(c6)OCO7)c5c4CCN3C[C@@H]12 -5.68%, Cc1cc(NS(=O)(=O)c2ccc(NC(=O)CSc3nnc(SCc4ccc(F)cc4)s3)cc2)nc(C)n1 -5.48%, O=C(Cn1nc(CNc2ccc(Cl)cc2)[n+]2c1CCCCC2)c1ccc(Cl)cc1 -6.64%, COc1cccc(C(=O)Nc2nnc(S(=O)(=O)N3CCOCC3)s2)c1 -2.26%, CCCCCCCCN1C(=O)[C@@H](CC(=O)NCc2ccc(C)o2)C[C@@]2(C(=O)OC)C1=C[C@H](C(C)(C)C)O[C@@H]2C -5.88%, CN(C(=O)c1cccc(NC(=O)Cc2cccc([N+](=O)[O-])c2)c1)C1CCCCC1 -2.39%, COC(=O)C1=CN(Cc2ccc(OC)c(OC)c2)C=C(C(=O)OC)C1c1cccs1 -1.26%, CCn1c2ccc(F)cc2c2nnc(SCCN3CCOCC3)nc21 0.99%, O=S(=O)(c1ccccc1)N1CCC(c2nc3ccccc3o2)CC1 -4.23%, CCN(CC)CCNC(=O)c1ccc(NC(=O)c2c(F)cccc2Cl)cc1 -0.88%, CC[C@H](NC(=O)[C@H](Cc1ccccc1)NC(=O)[C@H]1O[C@@H](n2cnc3c(=O)[nH]c(N)nc32)[C@H](O)[C@@H]1O)c1ccccc1 -4.41%, COC(C(=O)Nc1ccc(S(=O)(=O)Nc2ccc(C)c(C)c2)cc1)c1ccccc1 (centres undefined) -2.54%, CCCCN(CC)C(=S)Nc1ccc2nc3n(c(=O)c2c1)CCCCC3 -4.18%, CCCCNC(=O)C[C@H]1C[C@@]2(C(=O)OC)C(=C[C@H](COCc3ccccc3)O[C@@H]2C)N(Cc2ccc(Cl)cc2Cl)C1=O -3.4%, Cc1ccc(NC(=O)Nc2cc(C)nn2-c2ccccc2)cc1 -3.87%, CCCCCCN1CCS(=O)(=O)N(Cc2ccc(C(F)(F)F)cc2)C(C(=O)OC)C1 (centres undefined) -1.27%, N[C@@H](Cc1ccccc1)C(=O)N1CCC[C@@H]1C(=O)N1CCC2CCN(S(=O)(=O)c3ccccc3)CC21 (some centres undefined) -1.95%, CC(NC(=O)c1ccc(Cl)cc1)C(=O)N1CCCCC1 (centres undefined) 0.9%, Cc1nc2ccccc2nc(=O)c1NNc1ccc([N+](=O)[O-])cc1 2.04%, O=S1(=O)c2c(cccc2N2CC[C@H](O)C2)O[C@@H]2CCN1C2 -1.6%, CCCCC(CC)CNC(=O)CCCCn1c(=O)[nH]c2ccsc2c1=O (centres undefined) -1.68%, COc1ccc(S(=O)(=O)NC(=O)C2(C)CCN2C(=O)c2ccccc2CCc2ccccc2)cc1 (centres undefined) -0.47%, Cc1c(C#N)c(NC(=O)c2ccccc2)n(Cc2ccccc2)c1C -1.06%, O=C(C1CCN(S(=O)(=O)c2ccccc2)CC1)N1CCN(C2CCCCC2)CC1 -4.09%, COCC(=O)N1CCCC(C(=O)c2ccc(C(F)(F)F)cc2)C1 (centres undefined) -2.48%, COc1ccc(C(=O)OCCN2CCN(C3CN(Cc4cn(Cc5ccccc5F)nn4)S(=O)(=O)C3)CC2)cc1OC (centres undefined) -1.26%, CSc1ccc(C#N)cc1NC(=O)c1ccc(Cl)cc1 -0.91%, CCOC(=O)CSc1nc(C)cc2c1C(=O)OC2 -2.43%, COc1cccc(Cn2cc(COC(=O)Nc3ccc(F)cc3)nn2)c1 -0.28%, COc1cc(/C=N/NC(=O)Nc2ccccc2)ccc1OCCOc1ccccc1C -2.07%, CCc1ccccc1N1CN(Cc2ccco2)CNC1=S -4.87%, COC(=O)C1CN(CCc2ccccc2)CCS(=O)(=O)N1Cc1cccc(Cl)c1 (centres undefined) -3.45%, CC(=O)c1sc(N)nc1C -0.52% and -1.75%, COc1ccc(C#CCNCc2ccc(OC)cc2OC)cc1 -1.96%, CCOC(=O)c1csc(NC(=O)C2CCCN(S(=O)(=O)c3ccc(Cl)s3)C2)n1 (centres undefined) -3.75%, COC(=O)[C@]12C[C@H](CC(=O)N3CCOCC3)C(=O)N(Cc3ccc(Cl)cc3Cl)C1=C[C@H](C(C)C)O[C@@H]2C1CC1 -2.82%, Cc1sc2nc(SCC(=O)c3ccc(O)c(O)c3)n(Cc3ccco3)c(=O)c2c1C -5.31%, O=[N+]([O-])c1ccc(CN2CC(N3CC=CC3)CS2(=O)=O)cc1 (centres undefined) -2.21%, O=C(NCCc1ccco1)c1ccc(OCc2cn3ccccc3n2)cc1 6.76%, COC(=O)C1CN(CC(C)C)CCS(=O)(=O)N1Cc1ccc(C)cc1 (centres undefined) -1.21%, O=C(Nc1cccc(Cl)c1)c1cncn1-c1ccc(F)cc1 -2.14%, COc1ccccc1Nc1nnc(SC(C)C(=O)NC2CC2)s1 (centres undefined) -2.93%
